# Values joined by “and” are separate entries in the source; they are usually repeats but may differ in a detail not shown here. Identical values can stand only once.
# What was measured:
# [1] = target: Mitogen-activated protein kinase 3 (Homo sapiens) (UniProt P27361); conditions: at 1 µM;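 note: values are mean percent inhibition of MAPK3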
# [2] = target: SRSF protein kinase 3 (Homo sapiens) (UniProt Q9UPE1); conditions: at 0.1 µM
# [3] = target: SRSF protein kinase 3 (Homo sapiens) (UniProt Q9UPE1); conditions: at 1 µM
# [4] = target: Mitogen-activated protein kinase 14 (Homo sapiens) (UniProt Q16539); conditions: at 0.1 µM
# [5] = target: Mitogen-activated protein kinase 14 (Homo sapiens) (UniProt Q16539); conditions: at 1 µM
# [6] = target: Mitogen-activated protein kinase 11 (Homo sapiens) (UniProt Q15759); conditions: at 0.1 µM
# [7] = target: Mitogen-activated protein kinase 11 (Homo sapiens) (UniProt Q15759); conditions: at 1 µM
# [8] = target: T1, Mitogen-activated protein kinase 13 (Homo sapiens) (UniProt O15264); conditions: at 0.1 µM
# T1 sequence (whole entry): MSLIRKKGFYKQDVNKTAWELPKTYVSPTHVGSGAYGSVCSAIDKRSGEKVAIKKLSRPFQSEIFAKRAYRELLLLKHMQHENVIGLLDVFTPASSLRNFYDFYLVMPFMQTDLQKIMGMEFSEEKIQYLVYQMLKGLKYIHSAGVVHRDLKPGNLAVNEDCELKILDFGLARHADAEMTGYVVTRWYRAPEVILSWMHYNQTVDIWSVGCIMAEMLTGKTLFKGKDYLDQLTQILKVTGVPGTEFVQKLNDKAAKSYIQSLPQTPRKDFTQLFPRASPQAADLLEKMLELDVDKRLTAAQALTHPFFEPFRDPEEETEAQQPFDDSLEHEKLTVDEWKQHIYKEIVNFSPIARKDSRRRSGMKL
# [9] = target: T1, Mitogen-activated protein kinase 13 (Homo sapiens); conditions: at 1 µM
# [10] = target: T2, Mitogen-activated protein kinase 12 (Homo sapiens) (UniProt P53778); conditions: at 0.1 µM
# T2 sequence (whole entry): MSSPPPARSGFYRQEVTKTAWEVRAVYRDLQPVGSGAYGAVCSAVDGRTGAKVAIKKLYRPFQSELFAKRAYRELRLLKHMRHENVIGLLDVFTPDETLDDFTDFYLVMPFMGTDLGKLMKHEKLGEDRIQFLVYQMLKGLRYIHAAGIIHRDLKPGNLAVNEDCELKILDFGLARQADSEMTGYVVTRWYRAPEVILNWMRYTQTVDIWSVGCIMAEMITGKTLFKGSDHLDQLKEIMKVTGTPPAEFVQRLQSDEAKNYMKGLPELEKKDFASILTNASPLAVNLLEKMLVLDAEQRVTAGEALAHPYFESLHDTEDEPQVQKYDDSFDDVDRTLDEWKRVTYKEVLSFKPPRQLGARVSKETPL
# [11] = target: T2, Mitogen-activated protein kinase 12 (Homo sapiens); conditions: at 1 µM
# [12] = target: SRSF protein kinase 1 (Homo sapiens) (UniProt Q96SB4); conditions: at 0.1 µM
# [13] = target: SRSF protein kinase 1 (Homo sapiens) (UniProt Q96SB4); conditions: at 1 µM
# [14] = target: Phosphatidylinositol 4,5-bisphosphate 3-kinase catalytic subunit alpha isoform (Homo sapiens) (UniProt P42336); conditions: at 0.1 µM
# [15] = target: Phosphatidylinositol 4,5-bisphosphate 3-kinase catalytic subunit alpha isoform (Homo sapiens) (UniProt P42336); conditions: at 1 µM
# [16] = target: T3, Phosphatidylinositol 4,5-bisphosphate 3-kinase catalytic subunit delta isoform (Homo sapiens) (UniProt O00329); conditions: at 0.1 µM
# T3 sequence (whole entry): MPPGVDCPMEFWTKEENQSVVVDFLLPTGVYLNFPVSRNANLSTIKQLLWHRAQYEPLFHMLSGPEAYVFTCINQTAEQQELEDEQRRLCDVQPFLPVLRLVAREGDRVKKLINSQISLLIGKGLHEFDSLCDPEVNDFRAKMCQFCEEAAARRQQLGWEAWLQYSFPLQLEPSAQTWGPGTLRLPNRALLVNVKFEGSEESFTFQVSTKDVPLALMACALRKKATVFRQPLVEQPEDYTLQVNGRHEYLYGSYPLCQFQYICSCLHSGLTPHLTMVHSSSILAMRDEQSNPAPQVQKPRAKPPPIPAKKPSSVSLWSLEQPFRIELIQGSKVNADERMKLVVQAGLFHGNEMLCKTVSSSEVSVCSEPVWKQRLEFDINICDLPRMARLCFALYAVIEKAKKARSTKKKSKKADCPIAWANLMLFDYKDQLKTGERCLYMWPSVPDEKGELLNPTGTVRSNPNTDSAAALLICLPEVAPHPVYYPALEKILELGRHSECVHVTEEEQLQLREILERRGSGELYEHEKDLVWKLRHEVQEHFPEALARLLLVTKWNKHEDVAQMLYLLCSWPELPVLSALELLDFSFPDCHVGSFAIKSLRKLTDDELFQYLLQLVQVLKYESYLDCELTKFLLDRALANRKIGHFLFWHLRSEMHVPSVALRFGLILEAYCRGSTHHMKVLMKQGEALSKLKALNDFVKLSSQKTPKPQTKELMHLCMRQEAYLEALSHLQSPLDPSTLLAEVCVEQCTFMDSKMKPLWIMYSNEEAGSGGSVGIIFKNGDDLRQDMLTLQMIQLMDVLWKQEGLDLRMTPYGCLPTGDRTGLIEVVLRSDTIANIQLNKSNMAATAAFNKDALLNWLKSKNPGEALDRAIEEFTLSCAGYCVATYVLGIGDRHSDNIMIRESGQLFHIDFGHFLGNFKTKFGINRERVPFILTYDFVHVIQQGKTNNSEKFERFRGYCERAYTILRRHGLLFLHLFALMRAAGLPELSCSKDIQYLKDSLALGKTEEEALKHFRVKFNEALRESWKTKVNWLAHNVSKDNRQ
# [17] = target: T3, Phosphatidylinositol 4,5-bisphosphate 3-kinase catalytic subunit delta isoform (Homo sapiens); conditions: at 1 µM
# [18] = target: Phosphatidylinositol 4-kinase beta (Homo sapiens) (UniProt Q9UBF8); conditions: at 0.1 µM
# [19] = target: Phosphatidylinositol 4-kinase beta (Homo sapiens) (UniProt Q9UBF8); conditions: at 1 µM
# [20] = target: Sphingosine kinase 1 (Homo sapiens) (UniProt Q9NYA1); conditions: at 0.1 µM;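 note: mean percent inhibition of SPHK1 activity, measured within the GSK PKIS screening panel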
# Sphingosine kinase 1 (Homo sapiens), sequence (Q9NYA1 whole entry): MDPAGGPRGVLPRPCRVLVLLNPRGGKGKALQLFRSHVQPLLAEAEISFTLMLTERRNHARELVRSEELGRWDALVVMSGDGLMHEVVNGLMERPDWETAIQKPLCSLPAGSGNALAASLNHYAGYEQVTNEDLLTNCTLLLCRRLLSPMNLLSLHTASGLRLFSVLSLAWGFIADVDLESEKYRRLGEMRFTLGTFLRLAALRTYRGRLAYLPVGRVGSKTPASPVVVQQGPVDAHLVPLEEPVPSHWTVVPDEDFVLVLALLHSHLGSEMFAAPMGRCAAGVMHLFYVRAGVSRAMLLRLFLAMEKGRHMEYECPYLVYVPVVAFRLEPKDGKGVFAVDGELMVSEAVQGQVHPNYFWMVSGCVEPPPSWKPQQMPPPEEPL
# Phosphatidylinositol 4-kinase beta (Homo sapiens), sequence (Q9UBF8 2-816 limits assumed): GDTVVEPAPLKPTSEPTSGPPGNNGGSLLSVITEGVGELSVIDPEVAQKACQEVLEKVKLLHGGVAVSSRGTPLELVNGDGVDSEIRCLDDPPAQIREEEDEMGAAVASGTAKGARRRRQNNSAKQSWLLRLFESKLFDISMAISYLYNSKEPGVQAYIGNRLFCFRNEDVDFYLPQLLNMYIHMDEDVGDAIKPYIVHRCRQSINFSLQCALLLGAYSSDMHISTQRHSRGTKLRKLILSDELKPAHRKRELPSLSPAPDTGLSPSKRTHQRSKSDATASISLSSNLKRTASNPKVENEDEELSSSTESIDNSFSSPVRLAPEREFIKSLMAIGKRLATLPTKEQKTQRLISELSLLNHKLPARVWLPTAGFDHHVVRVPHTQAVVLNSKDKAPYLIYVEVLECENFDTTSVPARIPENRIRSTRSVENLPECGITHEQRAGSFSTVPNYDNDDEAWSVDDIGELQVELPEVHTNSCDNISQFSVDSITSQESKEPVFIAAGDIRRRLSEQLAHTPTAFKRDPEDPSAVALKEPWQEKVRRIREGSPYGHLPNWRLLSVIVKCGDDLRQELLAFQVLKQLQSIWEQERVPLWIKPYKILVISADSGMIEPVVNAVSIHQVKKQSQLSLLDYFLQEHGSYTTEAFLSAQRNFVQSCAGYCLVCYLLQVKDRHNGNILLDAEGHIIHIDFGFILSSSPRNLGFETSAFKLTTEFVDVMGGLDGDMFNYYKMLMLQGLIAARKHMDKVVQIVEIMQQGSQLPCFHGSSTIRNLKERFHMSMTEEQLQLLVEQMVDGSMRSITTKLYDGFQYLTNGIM
# Mitogen-activated protein kinase 11 (Homo sapiens), sequence (Q15759 whole entry): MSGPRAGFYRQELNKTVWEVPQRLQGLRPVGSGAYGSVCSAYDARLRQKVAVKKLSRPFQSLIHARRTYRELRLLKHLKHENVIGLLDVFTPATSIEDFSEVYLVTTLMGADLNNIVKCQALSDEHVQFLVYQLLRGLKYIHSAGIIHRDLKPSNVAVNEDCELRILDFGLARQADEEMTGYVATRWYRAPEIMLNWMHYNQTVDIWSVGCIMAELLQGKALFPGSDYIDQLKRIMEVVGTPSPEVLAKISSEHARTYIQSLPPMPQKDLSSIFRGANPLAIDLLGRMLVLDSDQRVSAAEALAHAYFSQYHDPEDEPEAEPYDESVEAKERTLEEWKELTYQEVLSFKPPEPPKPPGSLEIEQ
# SRSF protein kinase 1 (Homo sapiens), sequence (Q96SB4 whole entry, canonical isoform): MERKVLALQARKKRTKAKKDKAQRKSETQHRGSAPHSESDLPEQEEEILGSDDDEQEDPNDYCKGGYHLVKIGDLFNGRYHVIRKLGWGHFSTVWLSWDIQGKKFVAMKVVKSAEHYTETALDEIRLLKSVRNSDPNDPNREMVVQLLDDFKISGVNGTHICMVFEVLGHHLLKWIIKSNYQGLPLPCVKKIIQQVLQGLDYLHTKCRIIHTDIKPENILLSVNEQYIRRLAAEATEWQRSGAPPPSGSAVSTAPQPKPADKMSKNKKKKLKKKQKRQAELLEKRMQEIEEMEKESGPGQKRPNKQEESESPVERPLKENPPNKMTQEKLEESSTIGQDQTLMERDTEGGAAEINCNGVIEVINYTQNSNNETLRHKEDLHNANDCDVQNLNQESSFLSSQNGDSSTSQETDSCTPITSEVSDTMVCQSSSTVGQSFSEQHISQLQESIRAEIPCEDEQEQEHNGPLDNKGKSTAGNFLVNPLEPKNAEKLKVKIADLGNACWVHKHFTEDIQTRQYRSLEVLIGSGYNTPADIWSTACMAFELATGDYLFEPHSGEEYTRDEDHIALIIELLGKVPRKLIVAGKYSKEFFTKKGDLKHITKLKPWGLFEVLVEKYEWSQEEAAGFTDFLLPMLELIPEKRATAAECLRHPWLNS
# Mitogen-activated protein kinase 3 (Homo sapiens), sequence (P27361 whole entry): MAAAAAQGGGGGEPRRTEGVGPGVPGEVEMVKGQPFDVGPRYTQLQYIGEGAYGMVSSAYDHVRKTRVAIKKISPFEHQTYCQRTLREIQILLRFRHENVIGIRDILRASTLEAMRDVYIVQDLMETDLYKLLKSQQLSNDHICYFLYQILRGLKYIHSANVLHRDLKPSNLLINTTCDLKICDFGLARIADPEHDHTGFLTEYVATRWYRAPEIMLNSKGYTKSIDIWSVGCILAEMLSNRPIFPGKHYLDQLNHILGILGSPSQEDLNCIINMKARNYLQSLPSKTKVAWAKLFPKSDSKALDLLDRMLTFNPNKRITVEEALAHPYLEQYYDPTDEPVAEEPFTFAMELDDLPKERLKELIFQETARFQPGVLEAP
# SRSF protein kinase 3 (Homo sapiens), sequence (Q9UPE1 whole entry): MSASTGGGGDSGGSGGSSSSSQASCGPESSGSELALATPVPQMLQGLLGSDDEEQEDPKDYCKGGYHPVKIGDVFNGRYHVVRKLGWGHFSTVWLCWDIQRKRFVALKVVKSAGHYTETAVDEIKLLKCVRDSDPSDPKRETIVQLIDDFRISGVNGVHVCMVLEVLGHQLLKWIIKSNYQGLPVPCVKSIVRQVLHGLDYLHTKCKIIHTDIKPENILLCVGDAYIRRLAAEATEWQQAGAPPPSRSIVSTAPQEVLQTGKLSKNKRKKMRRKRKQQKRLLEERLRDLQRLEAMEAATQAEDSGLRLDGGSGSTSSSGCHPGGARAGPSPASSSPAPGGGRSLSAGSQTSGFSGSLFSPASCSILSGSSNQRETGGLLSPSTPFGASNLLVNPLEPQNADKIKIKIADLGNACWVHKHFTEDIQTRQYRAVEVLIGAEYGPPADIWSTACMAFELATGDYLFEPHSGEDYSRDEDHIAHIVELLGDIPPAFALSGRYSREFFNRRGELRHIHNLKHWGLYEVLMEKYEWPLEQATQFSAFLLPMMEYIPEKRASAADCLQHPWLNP
# Mitogen-activated protein kinase 14 (Homo sapiens), sequence (Q16539 whole entry): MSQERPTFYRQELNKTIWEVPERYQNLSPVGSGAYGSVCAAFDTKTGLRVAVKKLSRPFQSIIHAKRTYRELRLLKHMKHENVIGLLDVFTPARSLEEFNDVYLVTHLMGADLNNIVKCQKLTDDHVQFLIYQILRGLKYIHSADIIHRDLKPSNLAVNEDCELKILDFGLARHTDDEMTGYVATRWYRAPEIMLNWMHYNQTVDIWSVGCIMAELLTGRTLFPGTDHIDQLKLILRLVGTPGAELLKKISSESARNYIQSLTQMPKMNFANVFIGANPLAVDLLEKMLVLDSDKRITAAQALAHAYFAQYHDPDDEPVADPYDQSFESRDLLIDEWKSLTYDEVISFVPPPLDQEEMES
# Phosphatidylinositol 4,5-bisphosphate 3-kinase catalytic subunit alpha isoform (Homo sapiens), sequence (P42336 whole entry, canonical isoform): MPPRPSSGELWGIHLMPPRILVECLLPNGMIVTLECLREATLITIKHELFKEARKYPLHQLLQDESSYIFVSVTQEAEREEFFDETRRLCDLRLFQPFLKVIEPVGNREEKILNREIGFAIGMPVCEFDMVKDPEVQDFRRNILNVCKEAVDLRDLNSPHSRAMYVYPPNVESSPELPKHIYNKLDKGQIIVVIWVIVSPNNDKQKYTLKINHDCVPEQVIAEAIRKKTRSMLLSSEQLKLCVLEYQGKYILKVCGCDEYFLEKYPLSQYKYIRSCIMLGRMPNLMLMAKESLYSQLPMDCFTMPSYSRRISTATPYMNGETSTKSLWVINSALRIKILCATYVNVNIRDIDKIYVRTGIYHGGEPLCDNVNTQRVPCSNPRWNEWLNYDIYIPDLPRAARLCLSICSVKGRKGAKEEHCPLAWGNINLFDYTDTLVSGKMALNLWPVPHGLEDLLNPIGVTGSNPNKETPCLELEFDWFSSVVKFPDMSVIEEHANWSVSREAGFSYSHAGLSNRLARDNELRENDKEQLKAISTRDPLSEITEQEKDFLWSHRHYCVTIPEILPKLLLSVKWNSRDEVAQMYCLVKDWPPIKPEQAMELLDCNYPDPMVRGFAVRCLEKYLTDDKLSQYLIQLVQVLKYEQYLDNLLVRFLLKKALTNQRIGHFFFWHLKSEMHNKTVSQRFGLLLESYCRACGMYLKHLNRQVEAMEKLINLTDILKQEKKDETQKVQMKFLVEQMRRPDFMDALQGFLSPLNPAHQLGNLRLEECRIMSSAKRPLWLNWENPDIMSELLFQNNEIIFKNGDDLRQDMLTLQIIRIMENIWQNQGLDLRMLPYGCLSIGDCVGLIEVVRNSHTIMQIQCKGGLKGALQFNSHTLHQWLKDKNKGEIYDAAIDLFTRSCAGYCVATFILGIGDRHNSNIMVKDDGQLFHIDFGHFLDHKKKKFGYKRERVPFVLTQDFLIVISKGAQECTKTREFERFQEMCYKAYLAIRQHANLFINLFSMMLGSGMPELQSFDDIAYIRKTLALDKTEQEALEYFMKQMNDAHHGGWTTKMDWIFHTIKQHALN
SMILES,inhibition [1],inhibition [2],inhibition [3],inhibition [4],inhibition [5],inhibition [6],inhibition [7],inhibition [8],inhibition [9],inhibition [10],inhibition [11],inhibition [12],inhibition [13],inhibition [14],inhibition [15],inhibition [16],inhibition [17],inhibition [18],inhibition [19],inhibition [20]
Cc1ccc(-c2cc3c(NC(=O)C4CC4)ncnc3o2)cc1,1.29%,0.82%,0.53%,3.56%,6.38%,1.17%,7.45%,5.13%,4.2%,1.34%,2.7%,-2.33%,-1.12%,1.23%,2.63%,2.48%,3.33%,-4.86%,-6.67%,3.8%
N#Cc1ccc2c(-c3ccnc(NC4CC4)n3)c(-c3ccc(F)cc3)nn2c1,1.27%,-2.45%,-1.38%,75.4%,84.2%,44.5%,74.8%,1.17%,0.18%,1%,1.13%,-1.5%,-2.4%,0.7%,0.6%,-0.45%,-0.14%,-2.01%,-0.71%,3.55%
OCCCNc1nccc(-c2c(-c3ccc(F)cc3)nn3cc(C(F)(F)F)ccc23)n1,5.6%,1.09%,3.54%,64.4%,91%,22.7%,68.7%,4.11%,3.39%,3.46%,2.13%,-1.12%,-3.43%,2.12%,2.75%,4.76%,4.87%,4.2%,-3.41%,-0.34%
Cc1nnc(-c2cccc(-c3ccc(C(=O)NCC4CC4)cc3)c2)o1,6.64%,-1.05%,-0.94%,4.85%,12.2%,3.66%,7.35%,3.76%,3.54%,4.5%,2.67%,-0.9%,2.29%,2.25%,2.72%,-0.87%,-2.41%,-0.63%,-1.44%,-1.27%
N#Cc1cccc(Nc2ncc(-c3ccccc3)o2)c1,4.14%,-0.78%,0.7%,2.24%,3.69%,1.51%,5.93%,-0.16%,2.33%,3.74%,1.79%,-1.82%,0.42%,0.88%,-1.04%,-0.63%,-0.04%,-0.3%,-1.82%,1.65%
Nc1nccc(-c2c(-c3ccc(F)cc3)ncn2C2CCNCC2)n1,1.29% and 5.05%,-1.41% and 0.32%,-1.34% and 0.18%,–,–,–,–,–,–,–,–,1.49% and -1%,-0.09% and 0.83%,-3.2% and 3.79%,1.34% and 1.58%,-0.68% and 4.92%,6.51% and 6.41%,0.69% and 2.98%,-2.46% and -0.82%,-0.52% and 0.67%
COc1c(C(N)=O)cc(-c2ccc(Cl)cc2)cc1-c1ccc(S(N)(=O)=O)cc1,5.76%,2.9%,0.68%,8.26%,10.3%,4.78%,4.22%,4.33%,6.61%,4.27%,5.43%,-3.03%,-1.89%,4.8%,2.59%,0.32%,1.67%,0.85%,3.11%,0.56%
CS(=O)(=O)CCNCc1ccc(-c2ccc3ncnc(Nc4ccc(OCc5ccccc5)cc4)c3c2)o1,1.62%,-0.49%,0.73%,4.73%,7.34%,2.9%,4.87%,2.17%,1.45%,2.39%,2.57%,-2.16%,-2.56%,2.93%,4.79%,0.74%,2.65%,0.91%,0.45%,-0.6%
COc1ccc(Nc2ncc(-c3ccccc3)o2)cc1OC,1.29%,-1.82%,-2.17%,4.31%,5.01%,1.96%,4.99%,0.77%,2.02%,4.1%,1.14%,-1.72%,-3.33%,-2.31%,0.95%,0.94%,4.48%,2.22%,4.24%,-0.27%
CNC(=O)c1cncc(/C=C/c2ccccc2C)c1,4.66%,-0.87%,3.21%,3.76%,6.09%,4.82%,7.21%,4.01%,3.77%,1.29%,1.72%,-0.49%,2.3%,2.18%,2.76%,1.24%,0.42%,-3.61%,7.59%,0.67%

# From ChEMBL document CHEMBL1961873, “Compounds: GSK PKIS; Assays: Nanosyn kinase panel” (2012)
